# Laboratory results as given in PubChem BioAssay (Tox21).
# “And” between values parts separate entries of the source, which are not always exact repeats. Identical values can stand only once. Inconclusive results are not listed. A call without a number means that no potency is given here. Where a structure was tested more than once in an assay, its records may differ in their call. The source made the active and inactive calls. Calls follow the shape of the dose curve; as a rule, active = well fitted curve in the direction sought with a large enough effect in the repeat runs; inconclusive = weak or mixed curves; inactive = no such curve, though single readings can be large; an effect the other way counts as inactive or inconclusive.
# How the values were obtained:
# [1] = A CellTox Green Cytotoxicity Assay to monitor cytotoxicity in HepG2 cells - 0 hour (AID 1224882); also: nearly all actives have a fitted effect of over 35% in size; also: potency is read from the fitted curve at half-maximal effect
# Procedure, shortened: (§1)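 First, HepG2 cells (600/well) mixed with reagent were plated; second, after 5 h at 37 C they received compounds via pintool; third, fluorescence was measured at 0 h through 40 h at 8 h intervals.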
# [2] = A CellTox Green Cytotoxicity Assay to monitor cytotoxicity in HEK293 cells - 8 hour (AID 1224884); also: nearly all actives have a fitted effect of over 35% in size; also: potency is read from the fitted curve at half-maximal effect
# Procedure, shortened: (§2)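 Dead-cell fluorescence measured kinetically: asymmetric cyanine dye, HEK293, 600 cells/well, 5 h settle, 23 nL cpd/DMSO, 37 C, reads 0–40 h every 8 h.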
# [3] = qHTS RealTime-Glo MT Cell Viability Assay in HepG2 cells - 16 hour (AID 1224885); also: nearly all actives have a fitted effect of over 50% in size; also: potency is read from the fitted curve at half-maximal effect
# Procedure, shortened: (§3)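 Cells + NanoLuc/prosubstrate dispensed (600 cells/well) → 5 h at 37 C/5% CO2 → compounds in DMSO transferred → 40 h incubation at 37 C, luminescence read at 0, 8, 16, 24, 32, 40 h.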
# [4] = A CellTox Green Cytotoxicity Assay to monitor cytotoxicity in HEK293 cells - 16 hour (AID 1224888); also: nearly all actives have a fitted effect of over 35% in size; also: potency is read from the fitted curve at half-maximal effect
# Procedure, shortened: as §2
# [5] = qHTS RealTime-Glo MT Cell Viability Assay in HepG2 cells - 0 hour (AID 1224889); also: nearly all actives have a fitted effect of over 50% in size
# Procedure, shortened: as §3
# [6] = A CellTox Green Cytotoxicity Assay to monitor cytotoxicity in HepG2 cells - 8 hour (AID 1224890); also: nearly all actives have a fitted effect of over 45% in size; also: potency is read from the fitted curve at half-maximal effect
# Procedure, shortened: as §1
# [7] = qHTS assay to identify small molecule antagonists of the estrogen receptor alpha (ER-alpha) signaling pathway using the BG1 cell line in the presence of 0.1 nM 17-beta-estradiol - cell viability counter screen (AID 1259241); also: nearly all actives have a fitted effect of over 40% in size; also: potency is read from the fitted curve at half-maximal effect
# Procedure, shortened: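 Cells were plated and left 24 hr, compounds in DMSO were pinned in, 17beta-estradiol was added to 0.1 nM final, and after 22 hr CellTiter-Fluor reagent was added for 30 min before fluorescence was read.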
# [8] = qHTS RealTime-Glo MT Cell Viability Assay in HEK293 cells - 24 hour (AID 1224886); also: nearly all actives have a fitted effect of over 50% in size; also: potency is read from the fitted curve at half-maximal effect; as to activity change, negative = cytotoxicity: top concentration of the series differs between compounds
# Procedure, shortened: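 Tox21 10K qHTS, HEK293, 600 cells/well, RealTime-Glo reagent co-dispensed with cells; 5 h preincubation, compound by pintool, 37 C, luminescence at 0–40 h.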
# [9] = qHTS RealTime-Glo MT Cell Viability Assay in HEK293 cells - 8 hour (AID 1224887); also: nearly all actives have a fitted effect of over 50% in size; also: potency is read from the fitted curve at half-maximal effect; as to activity change, negative = cytotoxicity: top concentration of the series differs between compounds
# Procedure, shortened: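 600 HEK293 cells per well, dispensed already mixed with RealTime-Glo MT reagents. Compound dosing came 5 h later. The same wells were read for luminescence at 0, 8, 16, 24, 32 and 40 h of exposure at 37 C.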
# [10] = A CellTox Green Cytotoxicity Assay to monitor cytotoxicity in HepG2 cells - 32 hour (AID 1224883); also: nearly all actives have a fitted effect of over 50% in size; also: potency is read from the fitted curve at half-maximal effect
# Procedure, shortened: as §1
smiles,measurement,setting,value
CCCCCCCCCCCCN=C(N)N,cytotoxicity,[1],-4.6% [at 2.72 µM] (inactive)
same,cytotoxicity increase,[2],4.34% [at 2.72 µM] (inactive)
same,"activity change, negative = cytotoxic",[3],-5.38% [at 2.72 µM] (inactive)
same,activity change,[4],"7.85% [at 2.72 µM, stronger effect = higher value] (inactive)"
same,"activity change, negative = cytotoxicity",[5],5.28% [at 2.72 µM] (inactive)
same,cytotoxicity increase,[6],-0.515% [at 2.72 µM] (inactive)
same,"activity change, negative = cytotoxicity",[7],2.27% [at 3.27 µM] (inactive)
CC(C)(C)c1ccc(CCOc2ncnc3ccccc23)cc1,Potency,[1],inactive
same,Potency,[2],inactive
same,Potency,[3],inactive
same,Potency,[8],inactive
same,Potency,[9],inactive
same,Potency,[4],inactive
same,Potency,[6],inactive
same,Potency,[7],inactive
C=C(C)C(=O)OCCCCOC(=O)C(=C)C,Potency,[1],inactive
same,Potency,[2],inactive
same,Potency,[3],inactive
same,Potency,[8],inactive
same,Potency,[9],inactive
same,Potency,[4],inactive
same,outcome,[5],inactive
same,Potency,[6],inactive
same,Potency,[7],inactive
COc1cc(CC(C)N)c(OC)cc1Br (stereo not drawn),Potency,[1],inactive
same,Potency,[2],inactive
same,Potency,[3],inactive
same,Potency,[8],inactive
same,Potency,[9],inactive
same,Potency,[4],inactive
same,Potency,[6],inactive
same,Potency,[7],inactive
C[C@H]1O[C@H](OC2[C@@H](O)[C@@H](O)C(O)[C@H](O)[C@H]2O)[C@@H](N)C[C@@H]1N=C(N)C(=O)O (stereo partly drawn),Potency,[1],inactive
same,Potency,[2],inactive
same,Potency,[3],inactive
same,Potency,[8],inactive
same,Potency,[9],inactive
same,Potency,[4],inactive
same,outcome,[5],inactive
same,Potency,[6],inactive
same,Potency,[7],inactive
CCCN(CCOc1c(Cl)cc(Cl)cc1Cl)C(=O)n1ccnc1,Potency,[1],inactive
same,Potency,[2],inactive
same,Potency,[3],inactive
same,Potency,[8],22.3 µM (active) and 27.5 µM (active)
same,Potency,[9],44.6 µM (active) and 27.5 µM (active)
same,Potency,[4],inactive
same,Potency,[6],inactive
same,Potency,[7],inactive
COc1cc(C[C@@H](C)N)c(OC)cc1Br,Potency,[1],inactive
same,Potency,[2],inactive
same,Potency,[3],inactive
same,Potency,[8],inactive
same,Potency,[9],inactive
same,Potency,[4],inactive
same,Potency,[6],inactive
same,Potency,[7],inactive
C=CCN1C[C@H](C)N([C@H](c2ccc(C(=O)N(CC)CC)cc2)c2cccc(OC)c2)C[C@H]1C,Potency,[1],inactive
same,Potency,[2],inactive
same,Potency,[3],inactive
same,Potency,[9],inactive
same,Potency,[4],inactive
same,Potency,[6],inactive
same,Potency,[7],inactive
C[CH2][Hg][S]c1ccccc1C(=O)O,Potency,[1],inactive
same,Potency,[2],4.77 µM (active)
same,Potency,[3],2.45 µM (active) and 2.13 µM (active)
same,Potency,[8],1.1 µM (active) and 1.34 µM (active)
same,Potency,[9],3.09 µM (active) and 4.25 µM (active)
same,Potency,[4],4.77 µM (active)
same,Potency,[6],7.76 µM (active) and 2.39 µM (active)
same,Potency,[7],21.7 µM (active) and 5.96 µM (active)
C[Si](Cn1cncn1)(c1ccc(F)cc1)c1ccc(F)cc1,Potency,[1],inactive
same,Potency,[2],inactive
same,Potency,[3],inactive
same,Potency,[8],25.4 µM (active) and 21.9 µM (active)
same,Potency,[4],inactive
same,outcome,[5],inactive
same,Potency,[6],inactive
same,Potency,[7],inactive
CCOC(=O)c1cncn1C(C)c1ccccc1 (stereo not drawn),Potency,[1],inactive
same,Potency,[2],inactive
same,Potency,[3],inactive
same,Potency,[8],inactive
same,Potency,[9],inactive
same,Potency,[4],inactive
same,outcome,[5],inactive
same,Potency,[6],inactive
same,Potency,[7],inactive
CN(C)N,Potency,[1],inactive
same,Potency,[3],inactive
same,Potency,[8],inactive
same,Potency,[9],inactive
same,outcome,[5],inactive
same,Potency,[6],inactive
same,Potency,[7],inactive
Clc1ccc2ccccc2c1,Potency,[1],inactive
same,Potency,[3],inactive
same,Potency,[6],inactive
same,Potency,[7],inactive
CC(C)CCON=O,Potency,[1],inactive
same,Potency,[2],inactive
same,Potency,[3],inactive
same,Potency,[8],inactive
same,Potency,[9],inactive
same,outcome,[5],inactive
same,Potency,[6],inactive
same,Potency,[7],inactive
CCOP(=S)(OCC)SCSc1cc(Cl)ccc1Cl,Potency,[1],inactive
same,Potency,[2],inactive
same,Potency,[3],inactive
same,Potency,[8],inactive
same,Potency,[9],inactive
same,Potency,[4],inactive
same,outcome,[5],inactive
same,Potency,[6],inactive
same,Potency,[7],inactive
C=CCc1ccc(OC(=O)Cc2ccccc2)c(OC)c1,Potency,[1],inactive
same,Potency,[2],inactive
same,Potency,[3],inactive
same,Potency,[9],inactive
same,Potency,[4],inactive
same,outcome,[5],inactive
same,Potency,[6],inactive
same,Potency,[7],inactive
CCCCCl,Potency,[1],inactive
same,Potency,[2],inactive
same,Potency,[3],inactive
same,Potency,[8],inactive
same,Potency,[9],inactive
same,Potency,[4],inactive
same,outcome,[5],inactive
same,Potency,[6],inactive
same,Potency,[7],inactive
O=C(O)c1cc(Cl)ccc1Cl,Potency,[1],inactive
same,Potency,[2],inactive
same,Potency,[3],inactive
same,Potency,[8],inactive
same,Potency,[9],inactive
same,Potency,[4],inactive
same,outcome,[5],inactive
same,Potency,[6],inactive
same,Potency,[7],inactive
OCC1CO1 (stereo not drawn),Potency,[2],44.4 µM (active) and inactive
same,Potency,[3],inactive
same,Potency,[8],inactive
same,Potency,[9],inactive
same,Potency,[4],inactive
same,outcome,[5],inactive
same,Potency,[7],inactive
O=C(N[C@H]1CN2CCC1CC2)c1ccc2c(c1)OCCO2,Potency,[1],inactive
same,Potency,[2],inactive
same,Potency,[3],inactive
same,Potency,[8],inactive
same,Potency,[9],inactive
same,Potency,[4],inactive
same,outcome,[5],inactive
same,Potency,[6],inactive
same,Potency,[7],inactive
O=C1c2ccccc2C(=O)N1SC(Cl)(Cl)Cl,Potency,[1],inactive
same,Potency,[2],inactive
same,Potency,[3],19.5 µM (active)
same,Potency,[8],5.42 µM (active) and 6.16 µM (active)
same,Potency,[4],inactive
same,Potency,[6],inactive
same,Potency,[7],inactive
CC(=O)OC(c1ccccc1)C(Cl)(Cl)Cl (stereo not drawn),Potency,[10],24.5 µM (active)
same,Potency,[2],19.5 µM (active)
same,Potency,[3],inactive
same,Potency,[8],inactive
same,Potency,[9],inactive
same,outcome,[5],inactive
same,Potency,[6],24.5 µM (active)
same,Potency,[7],inactive
Cc1nnc(-c2ccccc2)c(=O)n1N,Potency,[1],inactive
same,Potency,[2],inactive
same,Potency,[3],inactive
same,Potency,[8],inactive
same,Potency,[9],inactive
same,Potency,[4],inactive
same,outcome,[5],inactive
same,Potency,[6],inactive
same,Potency,[7],inactive
CCOC(=O)NC(O)C(Cl)(Cl)Cl (stereo not drawn),Potency,[1],inactive
same,Potency,[2],inactive
same,Potency,[3],inactive
same,Potency,[8],inactive
same,Potency,[9],inactive
same,Potency,[4],inactive
same,outcome,[5],inactive
same,Potency,[6],inactive
same,Potency,[7],inactive
C#C[C@]1(O)CC[C@H]2[C@@H]3CCC4=CC(=O)CCC4=C3C=C[C@@]21CC,Potency,[1],inactive
same,Potency,[2],inactive
same,Potency,[3],inactive
same,Potency,[9],inactive
same,Potency,[4],inactive
same,outcome,[5],inactive
same,Potency,[6],inactive
same,Potency,[7],inactive
Oc1cccc(Cl)c1,Potency,[1],inactive
same,Potency,[2],inactive
same,Potency,[3],inactive
same,Potency,[8],inactive
same,Potency,[9],inactive
same,Potency,[4],inactive
same,Potency,[6],inactive
same,Potency,[7],inactive
COc1ccc(C(=O)c2c(C)n(CCN3CCOCC3)c3ccccc23)cc1,Potency,[1],0.952 µM (active)
same,Potency,[2],inactive
same,Potency,[3],inactive
same,Potency,[9],inactive
same,Potency,[4],inactive
same,Potency,[6],1.07 µM (active)
same,Potency,[7],inactive
C[N+]1(CCC(C(N)=O)(c2ccccc2)c2ccccc2)CCCCC1,Potency,[1],inactive
same,Potency,[2],inactive
same,Potency,[3],inactive
same,Potency,[8],inactive
same,Potency,[9],inactive
same,Potency,[4],inactive
same,Potency,[6],inactive
O=C(NC(=O)c1cc(F)c(F)cc1Cl)Nc1cc(F)ccc1N1CCC(C(=O)O)CC1,Potency,[10],inactive
same,Potency,[2],inactive
same,Potency,[3],inactive
same,Potency,[8],inactive
same,Potency,[9],inactive
same,Potency,[4],inactive
same,outcome,[5],inactive
CN1CC[C@]23c4c5ccc(O)c4O[C@H]2[C@@H](O)C=C[C@H]3[C@H]1C5,Potency,[10],inactive
same,Potency,[2],inactive
same,Potency,[3],inactive
same,Potency,[8],inactive
same,Potency,[9],inactive
same,Potency,[4],inactive
same,outcome,[5],inactive
same,Potency,[6],inactive
CC(C)(C)N(NC(=O)c1ccc(Cl)cc1)C(=O)c1ccccc1,Potency,[1],inactive
same,Potency,[2],inactive
same,Potency,[3],inactive
same,Potency,[9],inactive
same,Potency,[4],inactive
same,Potency,[6],inactive
